Results with a measured potency or affinity are listed apart. Results filed as inconclusive are left out. Values without a mark were called inactive. Unless noted, how the calls were made is not given here.
Experiment: CMV-driven luciferase expression suppression in HEK293 – cell-based, luminescence, dry powder, counter-screen for Pax8 inhibitor project, dose response (AID 743020;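 active means signal-lowering compounds whose fitted half-maximal concentration is at or below twice the top tested dose in every run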;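 further: HEK293 cells stably expressing the CMV luciferase reporter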)
Details: HEK293 CMV-luciferase reporter, SteadyGlo luminescence, 24 h; series mostly up to 35 µM; activity change, negative = inhibition: at the top concentration

Point of comparison: `Cc1ccc(C)c(N2CCN(C(=O)CCCCCn3c(=S)[nH]c4ccc(N5CCOCC5)cc4c3=O)CC2)c1`, “activity change, negative = inhibition” value -7.5%. Against it:
- O=C(Nc1cccc(F)c1)N1CCCCN2[C@@H](CO)[C@H](c3ccc(C#Cc4ccccc4)cc3)[C@@H]2C1 — higher, 7.67%
- C[C@@H]1CCCCO[C@@H](CN(C)Cc2ccc3c(c2)OCO3)[C@H](C)CN([C@@H](C)CO)C(=O)c2cc(NC(=O)Nc3ccc(C(F)(F)F)cc3)ccc2O1 — higher, -0.657%
- CC(C)=CCC/C(C)=C/CNC(=O)C[C@H]1C[C@H](C(=O)N2CCOCC2)[C@@]2(C)c3[nH]c4ccc(Cl)cc4c3CCN2C1=O — lower, -50.3%
- C#CCN(C[C@H]1[C@H](OC(=O)Nc2c(C)noc2C)[C@H](OC(=O)Nc2c(C)noc2C)C[C@@H](C(=O)OC)[C@H]1C(=O)OC)S(=O)(=O)c1ccc(C)cc1 — lower, -25.5%
- O=C(NCCC1CCCCN1S(=O)(=O)c1ccc(Cl)cc1)C(=O)NCc1ccncc1 (stereo not given) — higher, 7.69%
- C[C@H]1CCCCO[C@@H](CN(C)Cc2ccc(C(F)(F)F)cc2)[C@@H](C)CN([C@@H](C)CO)C(=O)c2cc(NS(=O)(=O)c3ccc(Cl)cc3)ccc2O1 — lower, -11.4%
- O=C(NCc1cccnc1)/C(=C\c1ccc(-c2ccc(Cl)c(Cl)c2)o1)S(=O)(=O)c1ccccc1 — lower, -18.9%
- C=CC(=O)N1C/C(=C/c2ccc(Cl)cc2)C(=O)/C(=C\c2ccc(Cl)cc2)C1 — higher, 6.73%
- CCc1ccc2[nH]c3nc(N/N=C/c4ccc(O)cc4O)nnc3c2c1 — higher, 2.46%
- COc1ccc(-c2cc(-c3ccccc3)c(C#N)c(S(C)(=O)=O)n2)cc1 — higher, 11.6%
- COc1ccccc1N1CCN(Cc2cc(Br)c(O)c3ncccc23)CC1 — higher, 90.9%
- O=C(Nc1cccc(C2=NCCN2)c1)Nc1cccc(C2=NCCN2)c1 — higher, 6.96%
- Cc1ccc(S(=O)(=O)CCC(=O)c2ccc(O)cc2O)cc1 — higher, 6.1%
- CCN(c1nc(N)c(C(=O)N=C(N)N)nc1Cl)C(C)C — higher, 3.23%
- O=C1c2c(O)ccc(O)c2C(=O)c2c(NCCNCCO)ccc(NCCNCCO)c21 — lower, -34.4%
- COc1ccc(COC(=O)c2cc([N+](=O)[O-])ccc2N2CCOCC2)cc1F — lower, -44.2%
- O=C(N/N=C/c1ccc(O)cc1)c1[nH]c2ccc(Br)cc2c1-c1ccccc1 — lower, -9.09%
- N#Cc1ccc(NC(=O)COC(=O)C2CCC2)cc1 — higher, -0.066%
- CN(Cc1ccccc1)N=Nc1nc[nH]c1C(N)=O — higher, 11.6%
- Cc1ccc(S(=O)(=O)c2nc(S(=O)(=O)c3ccccc3)sc2N2CCN(C)CC2)cc1 — higher, 18.9%
- C=C1C(=O)[C@@]23[C@H](O)C[C@@H]4C(C)(C)CC[C@H](O)[C@@]4(C)[C@@H]2CC[C@@H]1[C@H]3O — lower, -28.3%
- O=C(Nc1cccc(NC(=O)c2ccccc2Cl)c1)c1ccc([N+](=O)[O-])o1 — higher, 6.42%
- O=C(C[C@@H]1C[C@H]2c3cc(NS(=O)(=O)c4ccc(F)cc4)ccc3O[C@H]2[C@@H](CO)O1)NCc1ccc(Oc2ccccc2)cc1 — lower, -11.1%
- CC(C)OCCCNC(=O)c1cccc(NC(=O)c2ccccc2)c1 — higher, 5.72%

Experiment: general cell-killing toxicity readout – plate reader, dry powder samples, cytotoxicity control for PAX8 inhibitor project, dose response (AID 743021)
Details: cell line, non-specific cytotoxicity counter-screen; series mostly up to 35 µM; activity change, negative = cytotoxicity: at the top concentration

Point of comparison: `O=C(NCc1cccnc1)/C(=C\c1ccc(-c2ccc(Cl)c(Cl)c2)o1)S(=O)(=O)c1ccccc1`, “activity change, negative = cytotoxicity” value 87.5%. Against it:
- Cc1[nH]nc2nc(SCC(=O)NC3CCCCC3)n(-c3ccc(Br)cc3)c(=N)c12 — lower, -20.1%
- O=C(Nc1nc(-c2cccs2)c(-c2cccs2)s1)C1(c2ccccc2)CC1 — lower, 16.1%
- CCOC(=O)Nc1ccc2c(c1)N(C(=O)CCCl)c1ccccc1[S@]2=O — lower, 21.1%
- O=C(Nc1ccc(Cl)cc1)Nc1ccc(N2CCCC2)c(S(=O)(=O)Nc2ccccc2Cl)c1 — lower, 27.3%
- Cc1ccc(-c2cn3cc(C)ccc3n2)cc1 — lower, -7.55%
- CCc1ccc(CNC(=O)C2CCCN(c3nnc(C)c4c(C)n(-c5ccccc5)nc34)C2)cc1 (stereo not given) — lower, -2.89%
- CCO[C@H]1OC(C(=O)N2CCN(Cc3ccccc3)CC2)=C[C@@H](c2ccc(C(F)(F)F)cc2)[C@@H]1CCCO — lower, 9.31%
- C[C@@H](NC(=O)c1nc[nH]c1C(=O)N[C@@H](Cc1ccccc1)C(=O)OC(C)(C)C)c1ccccc1 — lower, -1.88%
- CC(=O)N1CCN(c2ccc(NC(=O)c3ccc([N+](=O)[O-])o3)cc2Cl)CC1 — lower, 27.3%
- N=c1n(Cc2ccccc2)c2ccccc2n1CC(O)COc1ccc(Cl)cc1Cl (stereo not given) — lower, -16.9%
- COc1ccc(C(=O)N/N=C/c2ccc(OC)c(CN3CCN(c4ccc(F)cc4)CC3)c2)cc1 — lower, -20.6%
- CCCCn1cnc2c(c(-c3ccccc3)c(-c3ccccc3)n2Cc2ccco2)c1=N — lower, -2.25%
- FC(F)(F)c1nnc2c(Sc3ccccc3)nc3ccc(Cl)cc3n12 — lower, -12.9%
- C=C1C2(C(=O)Nc3ccc(SC(F)F)cc3)CCC(C2)C1(C)C (stereo not given) — lower, 41.2%
- COc1ccc(O)c(/C=N/NC(=O)c2ccc(N3CCCC3=O)cc2)c1 — lower, -8.25%
- O=C(Nc1cccc(F)c1)N1CCCCN2[C@@H](CO)[C@H](c3ccc(C#Cc4ccccc4)cc3)[C@@H]2C1 — lower, -23.7%
- C[C@@H]1CCCCO[C@@H](CN(C)Cc2ccc3c(c2)OCO3)[C@H](C)CN([C@@H](C)CO)C(=O)c2cc(NC(=O)Nc3ccc(C(F)(F)F)cc3)ccc2O1 — lower, -27.6%
- CC(C)=CCC/C(C)=C/CNC(=O)C[C@H]1C[C@H](C(=O)N2CCOCC2)[C@@]2(C)c3[nH]c4ccc(Cl)cc4c3CCN2C1=O — lower, 8.01%
- C#CCN(C[C@H]1[C@H](OC(=O)Nc2c(C)noc2C)[C@H](OC(=O)Nc2c(C)noc2C)C[C@@H](C(=O)OC)[C@H]1C(=O)OC)S(=O)(=O)c1ccc(C)cc1 — lower, 32.1%
- O=C(NCCC1CCCCN1S(=O)(=O)c1ccc(Cl)cc1)C(=O)NCc1ccncc1 (stereo not given) — lower, -24.4%
- C[C@H]1CCCCO[C@@H](CN(C)Cc2ccc(C(F)(F)F)cc2)[C@@H](C)CN([C@@H](C)CO)C(=O)c2cc(NS(=O)(=O)c3ccc(Cl)cc3)ccc2O1 — lower, -8.93%
- C=CC(=O)N1C/C(=C/c2ccc(Cl)cc2)C(=O)/C(=C\c2ccc(Cl)cc2)C1 — lower, 81.7%
- CCc1ccc2[nH]c3nc(N/N=C/c4ccc(O)cc4O)nnc3c2c1 — lower, -14.6%
- COc1ccc(-c2cc(-c3ccccc3)c(C#N)c(S(C)(=O)=O)n2)cc1 — lower, -4.95%
- COc1ccccc1N1CCN(Cc2cc(Br)c(O)c3ncccc23)CC1 — lower, 25.9%
- O=C(Nc1cccc(C2=NCCN2)c1)Nc1cccc(C2=NCCN2)c1 — lower, 26.9%
- Cc1ccc(S(=O)(=O)CCC(=O)c2ccc(O)cc2O)cc1 — lower, 37.3%
- CCN(c1nc(N)c(C(=O)N=C(N)N)nc1Cl)C(C)C — lower, 12.5%
- O=C1c2c(O)ccc(O)c2C(=O)c2c(NCCNCCO)ccc(NCCNCCO)c21 — lower, -23.9%
- COc1ccc(COC(=O)c2cc([N+](=O)[O-])ccc2N2CCOCC2)cc1F — lower, -22.4%
- O=C(N/N=C/c1ccc(O)cc1)c1[nH]c2ccc(Br)cc2c1-c1ccccc1 — lower, 7.23%
- N#Cc1ccc(NC(=O)COC(=O)C2CCC2)cc1 — lower, -15.9%
- CN(Cc1ccccc1)N=Nc1nc[nH]c1C(N)=O — lower, 32.9%
- Cc1ccc(S(=O)(=O)c2nc(S(=O)(=O)c3ccccc3)sc2N2CCN(C)CC2)cc1 — lower, 0.036%
- C=C1C(=O)[C@@]23[C@H](O)C[C@@H]4C(C)(C)CC[C@H](O)[C@@]4(C)[C@@H]2CC[C@@H]1[C@H]3O — lower, 13.5%
- O=C(Nc1cccc(NC(=O)c2ccccc2Cl)c1)c1ccc([N+](=O)[O-])o1 — lower, -16.3%
- O=C(C[C@@H]1C[C@H]2c3cc(NS(=O)(=O)c4ccc(F)cc4)ccc3O[C@H]2[C@@H](CO)O1)NCc1ccc(Oc2ccccc2)cc1 — lower, -31%
- CC(C)OCCCNC(=O)c1cccc(NC(=O)c2ccccc2)c1 — lower, 14.9%
- Cc1ccc(C)c(N2CCN(C(=O)CCCCCn3c(=S)[nH]c4ccc(N5CCOCC5)cc4c3=O)CC2)c1 — lower, -10.8%

Reference: PubChem BioAssay
